Bioassay records: PubChem, several laboratories
Compounds with a hit are over-represented: about 4% of the library has one in this group of screens.
NR3A LBD binder = NR3A (human) ligand-binding domain modulation; NR3A LBD differential scanning fluorimetry, Tm shift; 0% = protein alone, 100% = glycine-bound protein; Tm shift relative to glycine control, % at 25 µM; 340,000 compounds, 2.5% hits;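 active means melting temperature shift of at least 10% of the positive control shift, at one fixed dose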
FAS-TE inh = inhibitors of human fatty acid synthase thioesterase domain. recombinant FAS-TE, OMFH fluorogenic substrate, fluorescence endpoint. AID 602261. 360,000 compounds, 0.67% hits. inhibition, % at 15 µM. P49327;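 active means compounds whose normalised, plate-corrected inhibition of enzyme fluorescence in the single-dose primary screen is 50% or more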;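 further: 0% = DMSO with enzyme and 100% = substrate without enzyme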
aDG glyco act = increases alpha dystroglycan glycosylation; 360,000 compounds, 0.22% hits; AID 624168; Pro5-aDG cells, alpha-DG glycosylation AlphaScreen (IIH6); 0% Pro5, 100% B10-LARGE cell signal; activation, % at 10 µM;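 active means activation of at least 8% versus controls, or a plate z-score of at least 8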;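 further: Pro5 are CHO cells carrying HIG-tagged alpha-DG that lacks glycosylation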
ADAM10 inh = inhibits human ADAM10 | recombinant ADAM10, EDANS/DABCYL FRET peptide cleavage, 3 h | inhibition, % at 7 µM | 370,000 compounds, 0.62% hits;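 active means inhibition above a per-campaign cutoff equal to the mean of compounds falling between control-based bounds plus 3 SD, cut at about 20% in these data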;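 further: 0% = DMSO wells while the 100% control is not disclosed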
ADAM17 inh = inhibits human ADAM17. P78536. recombinant ADAM17, EDANS/DABCYL FRET peptide cleavage. inhibition, % at 6.95 µM. 370,000 compounds, 0.83% hits. AID 720648;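 active means inhibition above the mean of compounds lying between control limits plus 3 SD, set per campaign, cut at about 8.5% in these data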;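 further: 0% = DMSO-only wells as the low control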
Target sequence (P78536 215-824 limits assumed): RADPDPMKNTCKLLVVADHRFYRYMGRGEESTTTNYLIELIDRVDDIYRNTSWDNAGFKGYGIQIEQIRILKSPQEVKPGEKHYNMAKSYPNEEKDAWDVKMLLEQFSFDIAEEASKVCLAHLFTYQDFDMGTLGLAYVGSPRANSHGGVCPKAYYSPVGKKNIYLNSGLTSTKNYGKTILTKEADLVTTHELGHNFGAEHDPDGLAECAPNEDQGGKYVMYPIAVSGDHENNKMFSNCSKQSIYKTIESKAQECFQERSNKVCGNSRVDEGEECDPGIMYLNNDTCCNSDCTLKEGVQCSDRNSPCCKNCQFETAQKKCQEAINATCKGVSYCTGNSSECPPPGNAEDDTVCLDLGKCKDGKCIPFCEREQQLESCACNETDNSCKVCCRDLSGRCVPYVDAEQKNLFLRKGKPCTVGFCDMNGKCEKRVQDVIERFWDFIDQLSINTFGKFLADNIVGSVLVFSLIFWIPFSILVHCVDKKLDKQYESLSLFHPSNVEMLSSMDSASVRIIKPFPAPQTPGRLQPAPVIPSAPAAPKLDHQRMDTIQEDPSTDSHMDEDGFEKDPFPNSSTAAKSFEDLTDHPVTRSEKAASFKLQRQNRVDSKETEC
ADAM10 ctr = counter-screen for ADAM17 exosite inhibitors: inhibitors of human ADAM10; shares compounds with ADAM17 inh; 2,900 compounds, 47% hits; AID 743256; recombinant ADAM10, EDANS/DABCYL FRET peptide cleavage, 3 h; inhibition, % at 6.95 µM;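 active means mean inhibition over the triplicate runs exceeds the activity threshold set in the earlier primary screen, cut at about 20% in these data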;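 further: 0% = DMSO wells and 100% = marimastat wells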
ADAM17 confirm = human ADAM17 inhibition, confirmation | shares compounds with ADAM17 inh | recombinant ADAM17, EDANS/DABCYL QFRET peptide cleavage | inhibition, % at 6.95 µM | 2,900 compounds, 65% hits | AID 743257;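 active means mean inhibition across replicates above the hit cutoff set in the primary screen, cut at about 8.5% in these data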;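 further: 0% = DMSO wells and 100% = marimastat wells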
The depositor's hits bear a star; i = inactive; · = no result given.

SMILES | NR3A LBD binder | FAS-TE inh | aDG glyco act | ADAM10 inh | ADAM17 inh | ADAM10 ctr | ADAM17 confirm
CCOc1ccc(NC(=O)[C@@H]2CCCN2C(=O)c2cccs2)cc1S(=O)(=O)N1CCOCC1 | 1.7 | -2.0 | -0.3 | -16.7 | -4.1 | · | ·
Cc1csc(-c2cnn(-c3ccccc3)c2NC(=O)c2ccc(C(F)(F)F)cc2)n1 | -6.4 | 11.5 | 0.0 | 12.6 | 9.3* | 17.8 | 11.2*
CCn1c(CSc2nnc(-c3ccoc3C)n2C)nc2cc(S(=O)(=O)N(C)C)ccc21 | -1.1 | -3.0 | 0.1 | -11.2 | -6.0 | · | ·
Fc1cccc(NC(=S)Nc2cccc3ccccc23)c1 | -4.9 | 2.8 | 0.0 | -210.7 | -57.4 | · | ·
CCC1(C)Cc2ccccc2-c2nc(NCCCO)[nH]c(=O)c21 (stereo not given) | 1.1 | 0.4 | 0.0 | i | i | · | ·
O=[N+]([O-])c1ccc(/C=[N+](\[O-])CCO)o1 | 0.4 | -2.2 | 0.5 | -1.9 | -4.8 | · | ·
COc1cc2c(cc1OC)CN(C(=O)/C=C/c1cc(OC)c(OC)c(OC)c1)CC2 | -1.8 | -1.3 | 0.0 | -31.8 | -15.6 | · | ·
COc1ccc(CNC(=O)C[C@@H]2C[C@H]3c4cc(NC(=O)NC5CCCC5)ccc4O[C@H]3[C@H](CO)O2)cc1 | · | -2.8 | 2.0 | 6.0 | 9.1* | 0.4 | 3.1
O=C(CSc1nc2cc(Cl)ccc2s1)Nc1cccc(S(=O)(=O)N2CCOCC2)c1 | 6.4 | 31.6 | 0.1 | 19.6 | 10.6* | 19.9* | 10.4*
Cc1ccc(-c2nc(C(F)(F)F)cc(=O)[nH]2)cc1 | 1.4 | -3.5 | 0.1 | -6.6 | -4.1 | · | ·
CCCCN(C(=O)C1CC(=O)N(c2ccc3c(c2)OCCO3)C1)c1c(N)n(CCCC)c(=O)[nH]c1=O (stereo not given) | -0.4 | -5.7 | -0.1 | -23.6 | -6.3 | · | ·
O=C(Oc1cccc(NC(=O)c2cccs2)c1)c1cccc(S(=O)(=O)N2CCCC2)c1 | 1.5 | 36.4 | 0.0 | 17.8 | 11.2* | 26.5* | 16.5*
CCCCOP(=O)(OCCCC)C(O)c1ccc(Br)cc1 (stereo not given) | -4.6 | 3.7 | 0.0 | 11.3 | 10.6* | -6.5 | 0.2
O=C(CSc1nnc(NC(=O)c2cccc(F)c2)s1)NCc1ccco1 | 3.6 | -7.2 | 0.0 | 6.8 | 8.6* | -7.2 | -1.6
CCCCN(C)Cc1c(O)ccc2c(=O)c(-c3ccccc3OC)coc12 | 0.2 | -7.3 | 0.0 | i | i | · | ·
O=C(NCCCN1CCOCC1)c1nn2c(C(F)(F)F)cc(-c3ccco3)nc2c1Cl | -0.9 | -5.3 | 0.2 | -8.8 | -3.1 | · | ·
CCOc1cc(N2CCOCC2)c(OCC)cc1NC(=O)CN1C(=O)NC2(CCc3ccccc32)C1=O (stereo not given) | 1.8 | -3.1 | 0.1 | 9.7 | 8.8* | 4.7 | 4.2
O=[N+]([O-])c1cccc(-c2c(-c3ccccc3)ncc3ccc(F)cc23)c1 | -5.2 | 25.0 | 0.0 | 4.5 | 10.7* | 6.4 | 5.2
COc1ccccc1C(=O)NNC(=O)c1cccc(Cl)c1 | -2.4 | 1.5 | 0.6 | 8.0 | -0.5 | · | ·
O=C1NC[C@@H](Cc2cccc3ccccc23)N(CCCCC2CCCCC2)C1=O | -17.8 | 29.9 | 0.1 | 11.7 | 10.7* | 5.3 | 3.9
CN(C)CCOC(=O)c1sc2ccccc2c1Cl | -2.7 | -2.0 | -0.1 | -3.8 | -4.0 | · | ·
O=c1cc(O)nc2n1CCCS2 | 0.1 | -8.0 | -0.2 | -0.7 | -1.9 | · | ·
O=C(NCc1ccccc1)c1onc(CSc2ccc(Cl)cc2)c1C(=O)NCc1ccccc1 | -3.7 | 25.2 | 0.1 | 1.6 | 0.6 | · | ·
Cc1cccc(NC(=O)C2(c3ccc([N+](=O)[O-])cc3)CCCC2)c1 | -10.4 | 27.6 | 0.0 | -4.4 | 9.3* | 9.7 | 7.4
Cc1ccc(NC(=O)c2ccc3c(c2)OCCO3)cc1S(=O)(=O)Nc1cccc(Cl)c1 | 8.8 | 27.0 | 0.2 | 15.6 | 9.8* | 20.7* | 11.2*
SMILES | NR3A LBD binder | FAS-TE inh | aDG glyco act | ADAM10 inh | ADAM17 inh | ADAM10 ctr | ADAM17 confirm
CCOC(=O)C1CCN(C(=O)c2cccc(S(=O)(=O)N(C)C3CCCCC3)c2)CC1 | 3.2 | 1.4 | 0.2 | -3.2 | -1.0 | · | ·
O=C1NC[C@H](c2ccccc2)OC(=O)[C@@H](Cc2ccc(F)cc2)CC/C=C/C[C@H]1CC(=O)N(CCO)Cc1ccccc1 | -20.2 | 20.6 | -0.4 | 13.5 | 5.7 | · | ·
CCc1ccc(N2CC(C(=O)Nc3ccc(C)c(S(=O)(=O)N4CCOCC4)c3)CC2=O)cc1 (stereo not given) | -4.5 | 6.7 | 1.3 | 7.3 | 9.8* | 1.6 | 2.6
O=C(c1ccc([N+](=O)[O-])cc1)N1CCN(C(=O)c2cccnc2)CC1 | -0.5 | -3.3 | -0.1 | -4.0 | -2.7 | · | ·
COc1ccc(CNc2oc(COc3ccc(Cl)cc3)nc2C#N)cc1 | 3.5 | 39.0 | 0.2 | 18.2 | 10.9* | 30.6* | 16.4*
CCc1ccc(/C=N/NC(=O)c2cc(-c3ccccc3OC)nc3ccccc23)s1 | 0.9 | 25.3 | 0.1 | 8.0 | 9.2* | -29.9 | 5.4
NC(=O)CC[C@@H]1NC(=O)[C@H](CO)NC(=O)c2cc([N+](=O)[O-])cc(I)c2OCC[C@@H](C(N)=O)NC1=O | -0.6 | -5.3 | -0.1 | 16.9 | 10.3* | 11.7 | 4.7
CCC(CC)C(=O)Nc1c(C(=O)N2CCN(c3ccccc3)CC2)oc2ccccc12 | -1.9 | 15.2 | 0.1 | -6.3 | 9.3* | 3.0 | 3.9
CCc1cc(C(=O)OC)c(NC(=O)C2CC(=O)NN2Cc2ccccc2)s1 (stereo not given) | 0.0 | 11.2 | -0.4 | 4.9 | 9.3* | 14.8 | 14.6*
COc1ccc(S[C@@H](CCN2CC[C@H](C)CCC2=O)c2ccccc2)cc1 | -2.9 | 29.0 | 0.4 | 14.9 | 13.9* | 16.4 | 11.2*
O=c1cc(-c2ccccc2Cl)oc2c(NS(=O)(=O)c3ccccc3OC(F)(F)F)ccc(O)c12 | -3.1 | · | · | 15.2 | 8.9* | 34.1* | 20.0*
Cc1ccc(NC(=S)NC(=O)/C=C/c2ccco2)c(O)c1 | -2.3 | -4.3 | -0.1 | -3.5 | -0.7 | · | ·
CCn1c(-c2ccccc2Cl)nn(CC(=O)Nc2cc(Cl)ccc2Cl)c1=S | -0.6 | 2.7 | 0.5 | 6.5 | 11.5* | 5.0 | 5.1
CCC(C)(C)c1ccc(OCCCC[n+]2cccc(C)c2)c(C(C)(C)CC)c1 | -7.1 | 5.0 | 0.1 | 9.1 | 9.4* | 10.9 | 5.7
NNC(=O)CSc1nc(-c2ccccc2)nc2c1CCCC2 | 0.4 | -5.0 | -0.3 | 1.4 | -3.3 | · | ·
O=C1NC[C@H](Cc2ccc(O)cc2)N(C[C@@H]2CCCN2C[C@H](Cc2ccc(O)cc2)N2C[C@H](Cc3ccccc3)N(CCc3ccccc3)C(=O)C2=O)C1=O | · | 3.2 | -0.2 | 8.4 | 10.2* | -3.8 | 2.3
O=C(N/N=C/c1ccco1)c1cc([N+](=O)[O-])cc([N+](=O)[O-])c1 | -4.7 | 3.5 | 0.4 | 6.7 | 1.5 | · | ·
